# Sfp PPTase inh: blocks B. subtilis Sfp PPTase activity. Potency, µM, for the others: largest response in the series, negative = inhibition, most hits filed as inhibitors. AID 1490. Q9F4F7. actives 3.5% (n = 310,000). Biochemical Sfp PPTase activity, qHTS;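 also: the enzyme is Sfp with the accession as filed and its product quenches rhodamine fluorescence; potency is read from the fitted curve at half-maximal effect; 0% = enzyme reaction without inhibitor and -100% = no enzyme wells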
#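 Buffer: 50 mM Hepes-Na pH 7.6, 10 mM MgCl2, 0.01% Nonidet P-40, 0.01% BSA. Enzyme 15 nM, pre-exposed to compound 15 min; substrates then added and fluorescence change tracked over 30 min.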
# Coupling enz: inhibits coupling enzyme system, counter-screen for aldolase hits. coupling enzyme system counterscreen, AmpLite Red fluorescence. activity change, negative = inhibition, % at 58.2 µM, hits read low. AID 2472. actives 0.67% (n = 290,000); in the data active = activity change below about -30%
#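 First, compound is pin-transferred into glyceraldehyde-3-phosphate coupling-enzyme reagent at 57.5 uM final and held 10 min at RT. Next, substrate, coupling system and AmpLite Red are added. After 20 min RT, fluorescence (525/598 nm) is read.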
# Tau fibril ThT: blocks human tau fibril formation measured by thioflavin T; P10636; recombinant tau K18 P301L, heparin-induced fibrillization, ThT fluorescence; Potency, µM (top dose mostly 57.4 µM), for inactives: at the highest dose activity, negative = inhibition, usual class: inhibitors; actives 2.1% (n = 270,000); also: potency is read from the fitted curve at half-maximal effect; nearly all actives have a fitted effect of over 55% in size
# Target sequence (P10636 561-689 P618L limits assumed): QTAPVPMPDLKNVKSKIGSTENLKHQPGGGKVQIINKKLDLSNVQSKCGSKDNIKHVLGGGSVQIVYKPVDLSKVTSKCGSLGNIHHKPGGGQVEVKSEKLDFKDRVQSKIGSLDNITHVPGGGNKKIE
#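 In this qHTS, human K18 P301L tau is incubated with compound and heparin for 6 hr at 37 C, and Thioflavin T fluorescence then reports fibril load.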
# Tau fibril FP: tau fibrillization inhibition (FP); actives 0.39% (n = 280,000); Potency, µM (series often up to 57.7 µM), for the others: at the top dose activity, negative = inhibition, hits mostly inhibitors; P10636; K18 P301L tau heparin fibrillization, Alexa594 FP, 6 h; also: potency is read from the fitted curve at half-maximal effect; nearly all actives have a fitted effect of over 55% in size
#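 Human tau K18 […] P301L fragment, 15 uM unlabeled plus 0.24 uM Alexa 594-labeled tau (final), with compound and 20 uM heparin in 100 mM sodium acetate pH 7; 6 hr at 37 C, then Alexa 594 FP read.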
# G9a inh: inhibitors of human histone lysine methyltransferase G9a; Q96KQ7; G9a H3K9 monomethylation, AlphaScreen, 2 h; Potency, µM (top dose mostly 102 µM), without a hit: at the top dose activity, negative = inhibition, actives largely listed as inhibitors; actives 8.8% (n = 350,000); also: potency is read from the fitted curve at half-maximal effect; nearly all actives have a fitted effect of over 75% in size
# Target sequence (Q96KQ7 913-1193 limits assumed): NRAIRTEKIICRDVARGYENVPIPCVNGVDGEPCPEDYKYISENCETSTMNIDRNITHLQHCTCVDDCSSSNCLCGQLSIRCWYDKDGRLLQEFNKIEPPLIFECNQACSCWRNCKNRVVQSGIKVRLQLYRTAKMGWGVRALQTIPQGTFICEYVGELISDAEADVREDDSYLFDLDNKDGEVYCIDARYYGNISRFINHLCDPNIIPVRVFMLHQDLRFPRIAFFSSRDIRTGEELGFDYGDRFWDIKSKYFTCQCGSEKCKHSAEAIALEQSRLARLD
#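 Using a bead-based AlphaScreen, monomethylated H3K9 product from 2 h room-temperature reactions (G9a 20 nM, peptide 500 nM, SAM 20 uM) was detected with 0.5 ug/mL rabbit anti-H3K9me1 antibody.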
# Tau fluor counter: counter-screen for tau fibril formation inhibitors; tau K18 P301L (four-repeat tau fragment) Alexa594 fluorescence, heparin fibrillization; Potency, µM (highest dose often 57.7 µM), for inactives: top-dose activity change, negative = decrease; actives 0.93% (n = 280,000); AID 1463; also: potency is read from the fitted curve at half-maximal effect; nearly all actives have a fitted effect of over 55% in size
#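 Human K18 P301L tau (15 uM unlabeled plus 0.24 uM Alexa 594-labeled, final) in 100 mM sodium acetate pH 7 was mixed with compound and 20 uM heparin and incubated 6 hr at 37 C.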
# * marks the source's active call; other numbers are inactive results; ? = inconclusive; · = no result shown; [ ] = remark or other dose. Compounds with a hit are over-represented: about 11% of the library has one in this group of screens. Unless noted, calls follow the shape of the dose curve; as a rule, active = well fitted curve in the direction sought with a large enough effect; inconclusive = small, poorly fitted or top-dose-only effect, or another doubt; inactive = no such curve, though single readings can be large; an effect the other way counts as inactive or inconclusive. Unless noted, % is scaled to controls: 0 for no effect and ±100 for the full control effect.
SMILES,Sfp PPTase inh,Coupling enz,Tau fibril ThT,Tau fibril FP,G9a inh,Tau fluor counter
COc1ccc(C(=O)N2CCC(c3c[nH]c4ccccc34)(c3c[nH]c4ccccc34)CC2)cc1,·,·,-4.7%,0.1%,-47.8%[59 µM],?
CCCCCCOC(=O)C(C#N)c1nc2ccccc2nc1N1CCN(CC)CC1 (stereo not drawn),-32.9%,-0.1,?,5.4%,·,-11.8%
COc1ccc(-n2cc(C(=O)Oc3cc(C)cc(C)c3)c3ccccc3c2=O)cc1,·,·,0.2%,-2.0%,-13.4%[59 µM],-3.9%
CCCCCn1c(=O)c2ccccc2n2c(=S)[nH]nc12,56.2µM*,7.2,·,·,1.41µM*,·
COc1ccc(-c2noc(CNC(=O)c3ccoc3C)n2)cc1OC,17.7%,1.4,·,·,15.3%,·
Cc1cccc(C(=O)OCC(=O)NCCCc2ccccc2)c1O,10.2%,3.0,·,·,-1.3%,·
Cc1ccc(OCCN2CCOCC2)cc1C,-6.4%,2.0,·,·,-1.1%,·
COc1ccc2c(C)cc(C)nc2n1,5.3%,-1.0,-2.7%,-2.4%,11.6%[12.7 µM],-2.2%
COc1ccc(-n2ncc(C(=O)N3CCc4ccccc4C3)c2C2CCN(C(=O)OC(C)(C)C)CC2)cc1,·,·,-3.4%,0.8%,?,2.2%
C=CCn1c(C(CC)CC(C)(C)O)n[nH]c1=S (stereo not drawn),-11.9%,2.7,-6.1%,-0.1%,-1.7%[59 µM],-2.7%
CCCCCCCn1ccc(=N)cc1,10.1%,1.1,-3.7%,-11.3%,6.31µM*,-9.2%
CCOC(=O)C1CCCN(C(=O)CCc2nnc(-c3ccc(C(C)=O)s3)o2)C1 (stereo not drawn),-1.1%,-7.7,·,·,35.5µM*,·
N#CCCn1cnc2c(=S)nc[nH]c21,?,3.1,-9.1%,2.3%,?,1.3%
CCN(CC(=O)Nc1c(F)cccc1F)C(=O)CNC(=O)C1CCCCC1,·,·,·,·,2.4%,·
C=CCN1C(=O)[C@@H]2Cc3c([nH]c4ccccc34)C(c3ccc(O)cc3)N2C1=S (stereo partly drawn),11.0%,-1.8,·,·,44.7µM*,·
N#C/C(=C\c1c(Oc2ccc(Br)cc2)nc2ccccn2c1=O)c1nc2ccccc2s1,·,·,?,?,2.82µM*,-26.0%
N=C(N)N1CCN(Cc2ccccc2)CC1,7.8%,1.1,-3.6%,2.5%,13.4%,1.8%
Nc1cc(=O)nc(SCC(=O)Nc2cccc(Cl)c2)n1CCc1ccccc1,·,·,5.3%,-14.6%,-22.5%[59 µM],?
O=C(Nc1cccc(S(=O)(=O)N2CCOCC2)c1)c1cn(-c2ccccc2)nc1-c1ccccc1,17.4%,-5.1,6.2%,25.1µM*,?,?
Cn1c(NNC(=O)c2c(F)cccc2F)cc(=O)n(C)c1=O,-0.4%,1.5,·,-2.0%,·,-3.3%
CCCCN1C(=O)/C(=c2\sc3nc(=O)c(-c4ccccc4)nn3c2=O)c2ccccc21,15.8µM*,4.3,?,-11.0%,?,-6.0%
Cc1ccc2c(c1)-c1c(cnn1CC(=O)N(Cc1ccco1)C1CCCCC1)CO2,-12.2%,-0.3,-18.3%,-0.7%,-18.2%[59 µM],-7.7%
COc1ccccc1NC(=O)Nc1nc(CC(=O)Nc2ccc(F)c(F)c2)cs1,·,·,·,·,-47.7%,·
Cc1c(F)cccc1NC(=O)CCCCCC1NC(=O)NC1C (stereo not drawn),-14.1%,0.7,5.1%,8.7%,0.708µM*,1.4%
CC(=O)Nc1nc2ccccc2n1CCN(C)C,-18.8%,-0.7,-7.4%,-14.7%,39.8µM*,0.3%
SMILES,Sfp PPTase inh,Coupling enz,Tau fibril ThT,Tau fibril FP,G9a inh,Tau fluor counter
O=c1c2c([N+](=O)[O-])cc([N+](=O)[O-])cc2sn1-c1ccc(Br)cc1,8.91µM*,-0.5,14.1µM*,22.4µM*,1.41µM*,?
COc1cccc(CN(C(=O)COc2ccc(Cl)c(C)c2)C2CCS(=O)(=O)C2)c1 (stereo not drawn),·,·,-7.0%,-5.1%,-1.5%[59 µM],-23.7%
O=C(O)/C=C/C(=O)NNC(=O)c1cc(-c2ccccc2)n[nH]1,-40.1%,2.8,?,1.6%,20µM*,-6.5%
Cc1cc(C)cc(-n2c3nc4ccccc4nc3c3c(=O)n(Cc4ccco4)cnc32)c1,7.08µM*,3.4,?,?,?,1.5%
O=C1NN(c2ccccc2)C(=O)/C1=C/c1ccc(Sc2ccc(Cl)cc2)o1,-1.8%,-1.2,11.2µM*,-16.6%,?,?
COc1ccc(C(=O)/C=C/C(=O)N(CC(=O)NC2CCCCC2)Cc2ccccc2)c(O)c1,1.78µM*,0.9,?,-10.2%,·,-16.7%
COc1ccc(OC)c(CCNc2ncnc3onc(C)c23)c1,·,·,-4.9%,-7.7%,-1.1%[59 µM],-14.3%
CCOC(=O)c1cccc(NC(=O)C2CCCN(c3nnc(N4CCCC4=O)s3)C2)c1 (stereo not drawn),-3.4%,0.9,·,·,13.2%[59 µM],·
O=C1c2ccccc2C(=O)N1CCc1nc2ccccc2c(=O)n1Cc1ccco1,50.1µM*,2.7,-4.9%,-0.4%,-29.4%[59 µM],-15.3%
COc1cc(/C=N/c2oc(C)c(C)c2C#N)cc(Br)c1O,-2.3%,0.6,·,·,10µM*,·
CCN(c1ccccc1)S(=O)(=O)c1ccc2[nH]cc(C(=O)NC3CCCCC3)c(=O)c2c1,·,·,?,3.55µM*,?,?
Cc1noc(/C=C/c2ccco2)c1S(=O)(=O)N1CCC(C(=O)N(C)Cc2ccccc2)CC1,44.7µM*,-0.5,?,-7.4%,?,-18.7%
O=C(c1ccc([N+](=O)[O-])cc1[N+](=O)[O-])n1cnc2ccccc21,79.4µM*,-20.1,-11.4%,-1.8%,?,-19.4%
O=[N+]([O-])c1ccc(SCc2ccco2)cc1N1CCOCC1,-16.7%,-0.7,?,-3.2%,50.1µM*,-16.1%
Cc1ccc(-n2c(C)cc(C(=O)NS(=O)(=O)c3ccc(C)cc3)c2C)cc1,-2.7%,20.2,-14.2%,2.0%,50.1µM*,-2.5%
CC(C)C[C@H](NC(=O)[C@@H]1CCCN1C(=O)[C@H](CO)NC(=O)[C@H](Cc1ccccc1)NC(=O)CNC(=O)[C@@H]1CCCN1C(=O)[C@@H]1CCCN1C(=O)[C@@H](N)CCCN=C(N)N)C(=O)O,5.7%,0.1,·,·,·,·
Cc1cc(OCCN2CCCC2)ccc1[N+](=O)[O-],-5.7%,0.3,-2.4%,-2.5%,7.94µM*,9.3%
